# Assays:
# Assay in all cases: DAPPL (digital affinity profiling via proximity ligation, sequencing); 10 mM Tris-HCl pH 7.5, 50 mM NaCl, 1 mM DTT, 4% glycerol, room temperature, 30 min; GST-TFs on glutathione beads, 16-mer random dsDNA library, 0.1% formaldehyde crosslink after washing; high values mean tight binding
# FEV = target: T1, FEV (Homo sapiens, UniProt Q99581 1-238); settings: protein: recombinant; tags: N-terminal GST; dsDNA, one strand shown
# T1 sequence: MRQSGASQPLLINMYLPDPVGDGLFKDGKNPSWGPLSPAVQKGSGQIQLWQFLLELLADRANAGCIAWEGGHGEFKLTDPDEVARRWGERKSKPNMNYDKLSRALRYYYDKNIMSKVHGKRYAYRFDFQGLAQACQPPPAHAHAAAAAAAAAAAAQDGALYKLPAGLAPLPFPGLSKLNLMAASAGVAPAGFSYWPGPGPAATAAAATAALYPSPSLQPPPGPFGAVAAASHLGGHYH
# In short: (§1)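 Human transcription factors were made in yeast as GST fusions, captured on glutathione beads and barcoded with DNA. With a tag-only sample included, the pool was incubated with 200 nmole of a random double-stranded 16-mer DNA library in Tris/NaCl/DTT/glycerol buffer at room temperature for 30 min, then crosslinked with 0.1% formaldehyde after washing, ligated by proximity, amplified and sequenced. For binding signal, each hexamer's read frequency for a factor is divided by its frequency for the tag-only sample.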
# ETV5 = ETV5 (Homo sapiens, UniProt P41161 1-510); settings: protein: recombinant; tags: N-terminal GST; dsDNA, one strand shown
# In short: as §1
# HSF1 = HSF1 (Homo sapiens, UniProt Q00613 1-529); settings: protein: recombinant; tags: N-terminal GST; chain copies: 3; dsDNA, one strand shown
# In short: as §1
# SPIC = target: T2, SPIC (Homo sapiens, UniProt Q8N5J4 1-248); settings: protein: recombinant; tags: N-terminal GST; dsDNA, one strand shown
# T2 sequence: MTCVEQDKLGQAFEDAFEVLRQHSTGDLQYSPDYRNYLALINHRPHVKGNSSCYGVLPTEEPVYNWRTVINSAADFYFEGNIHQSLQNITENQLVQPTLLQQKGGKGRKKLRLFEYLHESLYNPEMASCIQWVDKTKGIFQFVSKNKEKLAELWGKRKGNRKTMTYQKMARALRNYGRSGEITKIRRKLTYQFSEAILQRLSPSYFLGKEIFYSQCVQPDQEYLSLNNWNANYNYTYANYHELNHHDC
# In short: as §1
# ELF4 = ELF4 (Homo sapiens, UniProt Q99607 1-663); settings: protein: recombinant; tags: N-terminal GST; dsDNA, one strand shown
# In short: as §1
# ELK4 = target: T3, ELK4 (Homo sapiens, UniProt P28324-2 1-405); settings: protein: recombinant; tags: N-terminal GST; dsDNA, one strand shown
# T3 sequence: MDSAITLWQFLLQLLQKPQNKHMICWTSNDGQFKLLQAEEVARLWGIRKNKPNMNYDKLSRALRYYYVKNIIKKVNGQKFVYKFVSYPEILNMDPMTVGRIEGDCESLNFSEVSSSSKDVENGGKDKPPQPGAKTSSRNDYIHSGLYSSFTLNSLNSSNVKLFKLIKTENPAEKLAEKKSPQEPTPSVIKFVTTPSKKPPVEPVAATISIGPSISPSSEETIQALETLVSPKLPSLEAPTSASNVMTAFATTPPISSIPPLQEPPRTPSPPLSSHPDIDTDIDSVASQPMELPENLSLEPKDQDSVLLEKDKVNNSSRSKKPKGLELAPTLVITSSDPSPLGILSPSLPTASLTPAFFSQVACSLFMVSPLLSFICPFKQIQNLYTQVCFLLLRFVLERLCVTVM
# In short: as §1
# ETV2 = target: T4, ETV2 (Homo sapiens, UniProt O00321 1-342); settings: protein: recombinant; tags: N-terminal GST; dsDNA, one strand shown
# T4 sequence: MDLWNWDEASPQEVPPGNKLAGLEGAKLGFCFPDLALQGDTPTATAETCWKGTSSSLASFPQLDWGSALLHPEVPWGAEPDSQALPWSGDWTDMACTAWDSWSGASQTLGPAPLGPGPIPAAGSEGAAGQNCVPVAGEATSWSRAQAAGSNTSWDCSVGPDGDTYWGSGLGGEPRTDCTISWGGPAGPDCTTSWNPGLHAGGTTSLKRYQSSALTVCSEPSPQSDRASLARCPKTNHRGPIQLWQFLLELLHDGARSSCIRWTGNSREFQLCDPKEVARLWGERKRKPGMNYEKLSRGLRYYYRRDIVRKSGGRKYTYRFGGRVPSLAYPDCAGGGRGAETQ
# In short: as §1
# ELF3 = target: T5, ELF3 (Homo sapiens, UniProt P78545 1-371); settings: protein: recombinant; tags: N-terminal GST; dsDNA, one strand shown
# T5 sequence: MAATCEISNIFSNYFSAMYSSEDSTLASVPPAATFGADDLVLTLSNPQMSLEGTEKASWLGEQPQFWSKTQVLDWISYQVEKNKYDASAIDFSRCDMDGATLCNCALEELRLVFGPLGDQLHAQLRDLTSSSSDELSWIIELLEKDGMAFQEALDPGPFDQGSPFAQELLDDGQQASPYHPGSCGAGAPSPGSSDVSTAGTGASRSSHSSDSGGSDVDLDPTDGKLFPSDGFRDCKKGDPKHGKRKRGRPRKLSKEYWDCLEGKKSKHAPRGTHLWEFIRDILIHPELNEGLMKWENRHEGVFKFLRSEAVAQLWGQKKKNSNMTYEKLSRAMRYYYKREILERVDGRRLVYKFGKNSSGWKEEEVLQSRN
# In short: as §1
# CRX = CRX (Homo sapiens, UniProt O43186 1-299); settings: protein: recombinant; tags: N-terminal GST; dsDNA, one strand shown
# In short: as §1
# ETV1 = ETV1 (Homo sapiens, UniProt P50549 1-477); settings: protein: recombinant; tags: N-terminal GST; dsDNA, one strand shown
# In short: as §1
# ETV5, sequence (P41161 whole entry): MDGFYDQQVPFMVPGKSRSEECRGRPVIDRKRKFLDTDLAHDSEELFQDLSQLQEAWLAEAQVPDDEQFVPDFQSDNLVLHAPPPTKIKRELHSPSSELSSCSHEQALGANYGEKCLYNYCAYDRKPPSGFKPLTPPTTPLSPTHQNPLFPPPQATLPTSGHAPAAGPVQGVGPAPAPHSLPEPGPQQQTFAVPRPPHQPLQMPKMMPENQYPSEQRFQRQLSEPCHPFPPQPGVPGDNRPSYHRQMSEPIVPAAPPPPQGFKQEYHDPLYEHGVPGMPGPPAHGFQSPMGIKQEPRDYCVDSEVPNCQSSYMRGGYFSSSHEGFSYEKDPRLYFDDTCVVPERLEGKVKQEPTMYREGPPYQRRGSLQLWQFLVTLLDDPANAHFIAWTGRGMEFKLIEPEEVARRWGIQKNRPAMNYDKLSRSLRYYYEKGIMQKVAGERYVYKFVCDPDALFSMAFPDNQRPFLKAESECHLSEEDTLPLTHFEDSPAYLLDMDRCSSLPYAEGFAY
# HSF1, sequence (Q00613 whole entry): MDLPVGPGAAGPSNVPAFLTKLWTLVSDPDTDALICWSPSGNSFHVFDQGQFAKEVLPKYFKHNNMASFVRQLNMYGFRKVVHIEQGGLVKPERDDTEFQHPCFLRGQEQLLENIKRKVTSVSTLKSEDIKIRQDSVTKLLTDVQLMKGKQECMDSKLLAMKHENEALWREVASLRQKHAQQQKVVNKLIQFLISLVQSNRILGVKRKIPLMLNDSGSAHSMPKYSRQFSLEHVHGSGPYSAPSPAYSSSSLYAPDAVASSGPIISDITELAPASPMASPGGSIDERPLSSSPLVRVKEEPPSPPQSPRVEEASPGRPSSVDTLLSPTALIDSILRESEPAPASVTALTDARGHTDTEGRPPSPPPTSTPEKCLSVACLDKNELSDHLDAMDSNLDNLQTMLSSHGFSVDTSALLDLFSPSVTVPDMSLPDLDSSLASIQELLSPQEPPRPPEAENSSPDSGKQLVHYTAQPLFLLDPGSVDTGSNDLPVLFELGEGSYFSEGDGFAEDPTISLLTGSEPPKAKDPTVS
# CRX, sequence (O43186 whole entry): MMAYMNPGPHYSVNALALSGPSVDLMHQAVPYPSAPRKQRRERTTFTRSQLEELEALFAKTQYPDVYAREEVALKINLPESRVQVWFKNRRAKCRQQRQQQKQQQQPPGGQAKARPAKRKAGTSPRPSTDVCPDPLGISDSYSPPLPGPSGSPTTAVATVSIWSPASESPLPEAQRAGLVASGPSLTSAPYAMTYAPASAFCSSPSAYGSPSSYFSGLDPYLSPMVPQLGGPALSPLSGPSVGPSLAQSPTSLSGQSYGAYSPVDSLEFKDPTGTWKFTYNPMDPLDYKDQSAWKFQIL
# ETV1, sequence (P50549 whole entry): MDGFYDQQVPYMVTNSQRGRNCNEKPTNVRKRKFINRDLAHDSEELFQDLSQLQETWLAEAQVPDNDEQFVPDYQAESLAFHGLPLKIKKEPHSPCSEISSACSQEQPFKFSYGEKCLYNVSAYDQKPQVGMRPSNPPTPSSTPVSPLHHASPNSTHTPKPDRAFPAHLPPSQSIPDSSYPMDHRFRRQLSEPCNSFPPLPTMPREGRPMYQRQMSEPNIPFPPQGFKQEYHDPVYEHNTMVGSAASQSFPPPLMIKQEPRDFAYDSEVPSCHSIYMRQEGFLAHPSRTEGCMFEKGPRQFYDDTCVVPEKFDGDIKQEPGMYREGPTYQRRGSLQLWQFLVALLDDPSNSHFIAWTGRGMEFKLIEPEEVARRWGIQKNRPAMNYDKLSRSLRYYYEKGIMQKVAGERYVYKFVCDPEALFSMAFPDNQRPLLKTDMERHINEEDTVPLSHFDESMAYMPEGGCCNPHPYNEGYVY
# ELF4, sequence (Q99607 whole entry): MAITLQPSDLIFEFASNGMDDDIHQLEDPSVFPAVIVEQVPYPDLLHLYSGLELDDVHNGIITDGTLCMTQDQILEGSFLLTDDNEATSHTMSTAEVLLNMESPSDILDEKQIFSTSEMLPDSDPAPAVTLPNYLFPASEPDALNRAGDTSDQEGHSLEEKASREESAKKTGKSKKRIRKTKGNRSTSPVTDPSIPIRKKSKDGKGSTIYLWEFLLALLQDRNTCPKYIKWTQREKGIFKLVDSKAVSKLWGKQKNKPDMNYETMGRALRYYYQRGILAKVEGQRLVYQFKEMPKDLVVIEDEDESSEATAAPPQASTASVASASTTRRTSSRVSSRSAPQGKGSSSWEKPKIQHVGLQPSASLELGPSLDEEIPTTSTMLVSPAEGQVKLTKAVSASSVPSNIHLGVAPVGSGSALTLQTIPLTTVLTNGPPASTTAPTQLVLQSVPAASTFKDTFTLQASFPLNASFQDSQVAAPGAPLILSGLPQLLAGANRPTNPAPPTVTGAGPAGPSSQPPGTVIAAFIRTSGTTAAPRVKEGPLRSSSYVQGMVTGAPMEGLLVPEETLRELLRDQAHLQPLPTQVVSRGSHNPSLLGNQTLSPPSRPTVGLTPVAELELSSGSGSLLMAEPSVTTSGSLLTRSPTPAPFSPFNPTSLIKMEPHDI
sequence,measurement,setting,value
AACTTC,binding signal,FEV,"3.12 fold enrichment (6-mer frequency, TF over GST control)"
same,binding signal,ETV5,"2.71 fold enrichment (6-mer frequency, TF over GST control)"
same,binding signal,HSF1,"2.02 fold enrichment (6-mer frequency, TF over GST control)"
same,binding signal,SPIC,"2.83 fold enrichment (6-mer frequency, TF over GST control)"
same,binding signal,ELF4,"2.44 fold enrichment (6-mer frequency, TF over GST control)"
same,binding signal,ELK4,"2.34 fold enrichment (6-mer frequency, TF over GST control)"
same,binding signal,ETV2,"2.52 fold enrichment (6-mer frequency, TF over GST control)"
same,binding signal,ELF3,"2.39 fold enrichment (6-mer frequency, TF over GST control)"
same,binding signal,CRX,"1.45 fold enrichment (6-mer frequency, TF over GST control)"
same,binding signal,ETV1,"2.6 fold enrichment (6-mer frequency, TF over GST control)"
